In PubChem BioAssay (NCATS):
Records with an inconclusive call do not appear. Activity calls are given as the source filed them. Calls follow the shape of the dose curve; as a rule, active = well fitted inhibition curve with a large enough effect; inconclusive = small, poorly fitted or top-dose-only effect; inactive = flat fitted curve, though single readings scatter.

Legend:
[1] = system: CRL-7250; assay: Cytotoxic Profiling of Annotated Libraries Using Quantitative High-Throughput Screening (AID 1296008); conditions: Five cell lines viability, CellTiter-Glo ATP luminescence, 48-72 h; max response: stronger effect = lower value; as to max response: % is scaled to controls: 0 for no effect and ±100 for the full control effect
Outline: (§1)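 Cytotoxicity was measured as CellTiter-Glo ATP luminescence, read after 10 min at room temperature. Compound treatment of the cells lasted 48 or 72 hr at 37 degrees Celsius in a qHTS format.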

[2] = system: HEK293; assay: as above; conditions: Five cell lines viability, CellTiter-Glo ATP luminescence, 48-72 h; max response: stronger effect = lower value
Outline: as §1

[3] = system: HaCat; assay: as above; conditions: Five cell lines viability, CellTiter-Glo ATP luminescence, 48-72 h; max response: stronger effect = lower value
Outline: as §1

[4] = system: KB-3-1; assay: as above; conditions: Five cell lines viability, CellTiter-Glo ATP luminescence, 48-72 h; max response: stronger effect = lower value
Outline: as §1

[5] = system: NIH3T3; assay: as above; conditions: Five cell lines viability, CellTiter-Glo ATP luminescence, 48-72 h; max response: stronger effect = lower value
Outline: as §1

[6] = system: SC27B; assay: qHTS profiling for inhibitors of Plasmodium falciparum proliferation (AID 504749);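 also: 0% = DMSO vehicle and full inhibition = artemisinin control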; conditions: P. falciparum in erythrocytes, SYBR Green DNA, 72 h; series mostly up to 28.7 µM
Outline: (§2)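 Infected RBCs, 0.3% parasitemia/2.5% Hct final; cpd 72 h, 37 C, 5% CO2; lysis buffer with saponin/triton/SYBR Green I, o/n RT dark; FI 485/535; norm. to artemisinin (0.29 uM) and DMSO.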

[7] = system: TAB109; assay: as above; conditions: P. falciparum in erythrocytes, SYBR Green DNA, 72 h; series mostly up to 28.7 µM
Outline: as §2

[8] = system: TAB113; assay: as above; conditions: P. falciparum in erythrocytes, SYBR Green DNA, 72 h; series mostly up to 28.7 µM
Outline: as §2

[9] = system: TAB165; assay: as above; conditions: P. falciparum in erythrocytes, SYBR Green DNA, 72 h; series mostly up to 28.7 µM
Outline: as §2

[10] = system: W2; assay: as above; conditions: P. falciparum in erythrocytes, SYBR Green DNA, 72 h; series mostly up to 28.7 µM
Outline: as §2

Measured: max response
Also: nearly all actives have a fitted effect of over 60% in size.

CC1(C)C[C@H]2C=C(C=O)[C@]3(C(=O)O)C[C@]3(C)[C@H]2C1
inactive: [1] -0.156% | [2] -14% | [3] | [4] 6.21% | [5] 0.712%

COc1cc(/C=C/C(=O)O)ccc1O[C@@H]1O[C@H](CO)[C@@H](O)[C@H](O)[C@H]1O[C@@H]1OC[C@](O)(CO)[C@H]1O
inactive: [1] | [2] -3.47% | [3] | [4] 0.854% | [5]

CCOC(=O)C(CCc1ccccc1)NC1CCCN2CCCC(C(=O)O)N2C1=O (stereo not given)
inactive: [1] 2.69% | [2] | [3] 1.44% | [4] 2.78% | [5] 0.311%

COc1cncc(C#Cc2ccccn2)c1
inactive: [1] 4.39% | [2] 2.17% | [3] | [4] -1.99% | [5] -3.14%

C[C@H]1CC[C@H]2[C@@H](C=C[C@@](C)(O)[C@]2(C)C(=O)CCO)C1
inactive: [1] | [2] 4.9% | [3] | [4] 5.8% | [5]

CN1CCc2cc(Cl)c(O)cc2[C@@H](c2cccc3c2OCC3)C1
inactive: [1] | [2] -11.4% | [3] -1.65% | [4] -4.72% | [5]

C[C@H]1[C@H](C)CC[C@]2(C(=O)OC3OC(CO)C(O)C(O)C3O)CC[C@]3(C(=O)O)C(=CCC4[C@@]5(C)CC[C@H](O[C@@H]6O[C@@H](C)[C@H](OC7OC(CO)C(O)C(O)C7O)[C@@H](O)[C@H]6O)C(C)(C)C5CC[C@]43C)[C@H]12 (stereo not given in full)
inactive: [1] -1.78% | [2] 2.35% | [3] | [4] | [5] -8.63%

CCc1cccc2c3c([nH]c12)[C@@](CC)(CC(=O)O)OCC3
inactive: [6] | [7] | [8] | [9] | [10] | [1] 0.605% | [2] 3.28% | [3] | [4] | [5] 1.91%

Cc1ccc(COC(=O)N2CC[C@@H](CNc3ncccn3)[C@@H](F)C2)cc1
inactive: [1] -0.943% | [2] -31.7% | [3] | [4] -17.2% | [5] -18.5%

COc1cc(CO)ccc1O[C@@H]1O[C@H](CO)[C@@H](O)[C@H](O)[C@H]1O
inactive: [1] -0.424% | [2] -18.7% | [3] | [4] 5.53% | [5]

COC1OC(=O)C2=C1C1(C)CCCC(C)(C)C1CC2O (stereo not given)
inactive: [1] -6.21% | [2] 1.96% | [3] | [4] | [5]

C=C(CC/C=C(\C)C(=O)O)C1(O)CC=C(C)CC1 (stereo not given)
inactive: [1] 2.5% | [2] 4.47% | [3] | [4] | [5]

COc1c(C)c(OCC(O)C(C)(C)O)cc2c1CNC2=O (stereo not given)
inactive: [1] 2.44% | [2] -3.96% | [3] | [4] 5.28% | [5] -1.72%

CC1(C)CC[C@]2(C(=O)O[C@@H]3O[C@H](CO[C@@H]4O[C@H](CO[C@@H]5O[C@H](CO)[C@H](O)[C@H](O)[C@H]5O)[C@@H](O)[C@H](O)[C@H]4O)[C@@H](O)[C@H](O[C@@H]4O[C@H](CO)[C@@H](O)[C@H](O)[C@H]4O)[C@H]3O)[C@H](O)C[C@]3(C)C(=CCC4[C@@]5(C)CC[C@H](O[C@@H]6OC[C@@H](O)[C@H](O)[C@H]6O)[C@@](C)(C(=O)O)C5CC[C@]43C)[C@@H]2C1 (stereo not given in full)
inactive: [1] 2.11% | [2] -1.97% | [3] | [4] | [5]

O=C(O)c1cccc(C(=O)CCC2OC(n3cnc4c(=O)[nH]cnc43)C(O)C2O)c1 (stereo not given)
inactive: [1] | [2] -2.52% | [3] | [4] 3.59% | [5]

C=C(C)[C@@H]1CC[C@]2(CO)CC[C@]3(C)[C@H](CC[C@@H]4[C@@]5(C)CC[C@H](O)C(C)(C)[C@@H]5CC[C@]43C)[C@@H]12
inactive: [1] 1.98% | [2] 3.79% | [3] 2.42% | [4] | [5]

COc1cc(C(C)=O)ccc1O[C@@H]1O[C@H](CO)[C@@H](O)[C@H](O)[C@H]1O
inactive: [1] -12.2% | [2] -0.593% | [3] | [4] 6.72% | [5] 0.808%

COc1ccc(-n2c(=O)[nH]c3cc(C(=O)NCc4ccc(Cl)cc4)sc3c2=O)nc1OC
inactive: [1] 1.31% | [2] 2.86% | [3] -5.79% | [4] 2.11% | [5]
